Broadly, the AC50 is the concentration giving half of the maximal activity seen.

Results filed as inconclusive are left out. The source made the active and inactive calls. Rule for the calls: active = hit-call score of the fitted dose curve at least 0.9, where 1 is the maximum; inconclusive = response in the unintended direction; inactive = score below 0.9.

In PubChem BioAssay (EPA / NIEHS) one finds outcome and AC50 data, which are given here for 20 compounds.

rat Constitutive Nitric Oxide Synthase (CNOS), Nos1 (gene 24598), sequence (P29476 whole entry, looked up): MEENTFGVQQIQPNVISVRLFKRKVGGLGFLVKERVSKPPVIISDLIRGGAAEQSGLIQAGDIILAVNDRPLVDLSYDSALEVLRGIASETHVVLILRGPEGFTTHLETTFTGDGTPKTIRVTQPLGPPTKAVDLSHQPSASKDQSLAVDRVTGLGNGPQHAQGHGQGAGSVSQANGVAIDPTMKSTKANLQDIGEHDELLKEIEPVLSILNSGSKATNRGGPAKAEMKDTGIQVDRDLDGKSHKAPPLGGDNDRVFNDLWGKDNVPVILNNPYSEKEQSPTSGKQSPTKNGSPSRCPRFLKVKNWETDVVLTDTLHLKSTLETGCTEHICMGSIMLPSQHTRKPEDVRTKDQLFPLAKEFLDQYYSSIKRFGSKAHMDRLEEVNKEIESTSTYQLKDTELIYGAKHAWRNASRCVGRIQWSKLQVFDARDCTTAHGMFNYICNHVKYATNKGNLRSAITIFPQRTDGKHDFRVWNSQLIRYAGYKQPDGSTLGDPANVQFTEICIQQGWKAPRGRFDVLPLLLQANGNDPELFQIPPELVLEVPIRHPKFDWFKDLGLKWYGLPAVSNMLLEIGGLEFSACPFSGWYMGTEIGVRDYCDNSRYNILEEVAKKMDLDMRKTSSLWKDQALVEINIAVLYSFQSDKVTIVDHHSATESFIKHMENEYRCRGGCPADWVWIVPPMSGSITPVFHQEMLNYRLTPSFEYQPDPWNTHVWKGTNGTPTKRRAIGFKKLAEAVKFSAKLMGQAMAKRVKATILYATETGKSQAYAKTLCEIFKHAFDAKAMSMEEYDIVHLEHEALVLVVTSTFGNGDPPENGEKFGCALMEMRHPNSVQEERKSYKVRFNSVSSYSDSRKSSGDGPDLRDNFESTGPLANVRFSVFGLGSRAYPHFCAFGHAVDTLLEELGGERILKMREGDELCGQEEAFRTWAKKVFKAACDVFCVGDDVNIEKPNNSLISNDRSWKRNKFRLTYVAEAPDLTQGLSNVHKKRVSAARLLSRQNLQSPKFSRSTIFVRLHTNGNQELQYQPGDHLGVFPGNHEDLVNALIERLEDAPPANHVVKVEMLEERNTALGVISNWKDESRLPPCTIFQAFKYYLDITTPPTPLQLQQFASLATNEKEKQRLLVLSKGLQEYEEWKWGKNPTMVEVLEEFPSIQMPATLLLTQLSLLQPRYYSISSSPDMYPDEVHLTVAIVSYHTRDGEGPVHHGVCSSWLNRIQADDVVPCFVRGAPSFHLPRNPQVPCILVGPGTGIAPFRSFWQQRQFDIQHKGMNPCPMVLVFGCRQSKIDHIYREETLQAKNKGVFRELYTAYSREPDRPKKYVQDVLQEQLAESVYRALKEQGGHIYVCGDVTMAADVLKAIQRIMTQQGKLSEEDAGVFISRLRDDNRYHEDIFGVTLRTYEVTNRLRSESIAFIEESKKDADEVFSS

In the first assay the target is rabbit Imidazoline 2 Central (I2C), CKB (gene 100009085) (UniProt P00567). As to the kind of experiment: NVS_ENZ_rabI2C: NovaScreen (NVS) Enzymatic Assay for rabbit Imidazoline 2 Central (I2C) (AID 2283228). A digest of the protocol: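 Rabbit brain membranes, cell-free; readout by filter-based scintillation counting 1.5 hours after dosing, loss of signal vs DMSO. Initial duplicate test at 25 uM, then concentration-response with 50 uM top concentration.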
rabbit Imidazoline 2 Central (I2C), CKB (gene 100009085), sequence (P00567 whole entry, looked up): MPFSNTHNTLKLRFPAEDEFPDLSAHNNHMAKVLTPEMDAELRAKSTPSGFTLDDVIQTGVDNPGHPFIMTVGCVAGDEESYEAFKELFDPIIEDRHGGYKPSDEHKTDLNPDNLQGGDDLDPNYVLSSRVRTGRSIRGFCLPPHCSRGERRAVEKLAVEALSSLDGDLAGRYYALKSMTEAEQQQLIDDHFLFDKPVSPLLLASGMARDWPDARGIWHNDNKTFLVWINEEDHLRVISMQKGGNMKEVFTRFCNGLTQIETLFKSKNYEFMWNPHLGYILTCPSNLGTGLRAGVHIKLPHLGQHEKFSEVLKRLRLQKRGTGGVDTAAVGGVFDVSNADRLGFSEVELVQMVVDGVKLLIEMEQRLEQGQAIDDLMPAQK
On to `Cn1cnc2c1c(=O)[nH]c(=O)n2C`, for which the call was inactive. Take `NC1CCCCC1`: the AC50 is 30.3 µM (active). Turning to `CCc1nc(N)nc(N)c1-c1ccc(Cl)cc1`, the AC50 is 2.83 µM (active). As to `NC(=Nc1ccccc1)Nc1ccccc1`, the compound was classed as inactive.

Consider `O=C(O)c1[nH]n(-c2ccc(S(=O)(=O)O)cc2)c(=O)c1N=Nc1ccc(S(=O)(=O)O)cc1`, for which the compound was called inactive.

The target in a further assay is human Vascular Endothelial Growth Factor Receptor 2 (VEGFR2), KDR (gene 3791) (UniProt P35968). As to the kind of experiment: NVS_ENZ_hVEGFR2: NovaScreen (NVS) Enzymatic Assay for human Vascular Endothelial Growth Factor Receptor 2 (VEGFR2) (AID 2283230). Here is the method: NVS_ENZ_hVEGFR2 is a biochemical, single-readout assay that uses extracted gene-proteins in a cell-free assay. Measurements were taken 1 hour after chemical dosing in a 384-well plate.NVS_ENZ_hVEGFR2 is one of one assay component(s) measured or calculated from the NVS_ENZ_hVEGFR2 assay. It is designed to make measurements of enzyme activity, a form of enzyme reporter, as detected with fluorescence intensity signals by Fluorescence and electrophoretic mobility shift technology.Data from the assay component NVS_ENZ_hVEGFR2 was analyzed into 1 assay endpoint. This assay endpoint, NVS_ENZ_hVEGFR2, was analyzed in the positive analysis fitting direction relative to DMSO as the negative control and baseline of activity. Using a type of enzyme reporter, loss-of-signal activity can be used to understand changes in the enzymatic activity as they relate to the gene KDR. Furthermore, this assay endpoint can be referred to as a primary readout, because this assay has produced multiple assay endpoints where this one serves a enzymatic activity function. To generalize the intended target to other relatable targets, this assay endpoint is annotated to the kinase intended target family, where the subfamily is receptor tyrosine kinase.
human Vascular Endothelial Growth Factor Receptor 2 (VEGFR2), KDR (gene 3791), sequence (P35968 whole entry, looked up): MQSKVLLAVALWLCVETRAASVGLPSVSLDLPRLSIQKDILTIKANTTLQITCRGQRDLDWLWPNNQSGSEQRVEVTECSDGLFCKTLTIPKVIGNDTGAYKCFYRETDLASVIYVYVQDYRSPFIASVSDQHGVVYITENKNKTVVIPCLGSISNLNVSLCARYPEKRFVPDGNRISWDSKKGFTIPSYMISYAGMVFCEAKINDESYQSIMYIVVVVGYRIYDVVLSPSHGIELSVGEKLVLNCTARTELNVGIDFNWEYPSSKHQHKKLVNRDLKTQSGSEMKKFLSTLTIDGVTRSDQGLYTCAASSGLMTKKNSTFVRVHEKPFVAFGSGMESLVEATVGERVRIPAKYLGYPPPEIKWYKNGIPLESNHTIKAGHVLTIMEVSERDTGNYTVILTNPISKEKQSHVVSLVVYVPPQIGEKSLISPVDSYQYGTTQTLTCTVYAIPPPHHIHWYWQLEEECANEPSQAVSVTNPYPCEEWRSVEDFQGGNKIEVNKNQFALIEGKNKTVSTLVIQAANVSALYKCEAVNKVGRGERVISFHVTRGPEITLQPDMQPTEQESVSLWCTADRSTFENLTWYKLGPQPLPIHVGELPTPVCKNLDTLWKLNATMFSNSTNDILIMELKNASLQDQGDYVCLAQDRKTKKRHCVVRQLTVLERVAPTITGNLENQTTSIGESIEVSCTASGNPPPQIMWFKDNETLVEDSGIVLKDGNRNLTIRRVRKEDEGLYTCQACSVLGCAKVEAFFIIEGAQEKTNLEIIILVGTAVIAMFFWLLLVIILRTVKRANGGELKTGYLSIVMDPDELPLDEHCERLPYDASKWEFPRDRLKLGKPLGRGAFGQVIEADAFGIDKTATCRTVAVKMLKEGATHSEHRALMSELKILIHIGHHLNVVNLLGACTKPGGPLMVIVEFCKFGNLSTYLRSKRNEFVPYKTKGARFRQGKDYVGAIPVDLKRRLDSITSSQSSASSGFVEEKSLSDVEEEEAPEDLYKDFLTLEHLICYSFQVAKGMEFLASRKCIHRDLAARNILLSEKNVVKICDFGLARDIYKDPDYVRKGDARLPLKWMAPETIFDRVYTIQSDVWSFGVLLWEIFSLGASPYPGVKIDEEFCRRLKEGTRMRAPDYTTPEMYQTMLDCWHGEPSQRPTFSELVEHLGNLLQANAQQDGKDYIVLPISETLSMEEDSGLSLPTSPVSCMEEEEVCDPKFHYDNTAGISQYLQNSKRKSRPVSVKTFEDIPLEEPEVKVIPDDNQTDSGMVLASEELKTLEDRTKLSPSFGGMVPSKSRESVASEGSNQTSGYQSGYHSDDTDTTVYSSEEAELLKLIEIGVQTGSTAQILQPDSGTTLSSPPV
Binding assays used specific radioligands (tritiated, iodinated) with non-radioactive competitive displacement ligands in agonist or antagonist protocols (as indicated) and various reference compounds and inhibitors to titrate specific binding to receptors and transporters. Most enzyme assays (CYPs, kinases, phosphatases, proteases, HDACs) used recombinant protein and specific substrates (fluorescence mostly, some colorimetric and radioactive) and inhibitors, followed by a biochemical separation of substrate and product. All assays for the biochemical HTS were initially run in duplicate at a single concentration (10 uM for CYP450 assays and 25 uM for all others). Assay-chemical combinations meeting a pre-defined threshold (e.g., 30% inhibition and other criteria defined below) were then run in singleton concentration-response format with maximum concentration of 20 uM for CYPs and 50 uM for all others. Each assay was run with positive and negative controls, and concurrent controls on every plate. The follow-up (secondary) screen tested active chemical-pairs in concentration series, as well as a few additional assays not tested in the primary screen, some selected negative inactives, and several cases re-run in the concentration series for confirmatory purposes.
In the case of `CCCCC(CC)COC(=O)CCCCCCCC(=O)OCC(CC)CCCC` (stereo not drawn), the outcome was inactive. On the same count and under the same terms, in the case of `NC(=Nc1ccccc1)Nc1ccccc1` it was “inactive”.

Turning to `Nc1nc(Cl)nc2c1ncn2[C@H]1C[C@H](O)[C@@H](CO)O1`, the half-maximal activity concentration (AC50) is 4.88 µM (active).

A further assay deals with sheep Cyclooxygenase-2 (Cox2), PTGS2 (gene 443460) (UniProt P79208). Put plainly: NVS_ENZ_oCOX2: NovaScreen (NVS) Enzymatic Assay for sheep Cyclooxygenase-2 (Cox2) (AID 2283231). A digest of the protocol: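 Enzyme from ovine placenta, cell-free; colorimetric absorbance read 0.66 hour after dosing, loss of signal vs DMSO. Screened in duplicate at 25 uM, then concentration-response up to 50 uM.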
sheep Cyclooxygenase-2 (Cox2), PTGS2 (gene 443460), sequence (P79208 whole entry, looked up): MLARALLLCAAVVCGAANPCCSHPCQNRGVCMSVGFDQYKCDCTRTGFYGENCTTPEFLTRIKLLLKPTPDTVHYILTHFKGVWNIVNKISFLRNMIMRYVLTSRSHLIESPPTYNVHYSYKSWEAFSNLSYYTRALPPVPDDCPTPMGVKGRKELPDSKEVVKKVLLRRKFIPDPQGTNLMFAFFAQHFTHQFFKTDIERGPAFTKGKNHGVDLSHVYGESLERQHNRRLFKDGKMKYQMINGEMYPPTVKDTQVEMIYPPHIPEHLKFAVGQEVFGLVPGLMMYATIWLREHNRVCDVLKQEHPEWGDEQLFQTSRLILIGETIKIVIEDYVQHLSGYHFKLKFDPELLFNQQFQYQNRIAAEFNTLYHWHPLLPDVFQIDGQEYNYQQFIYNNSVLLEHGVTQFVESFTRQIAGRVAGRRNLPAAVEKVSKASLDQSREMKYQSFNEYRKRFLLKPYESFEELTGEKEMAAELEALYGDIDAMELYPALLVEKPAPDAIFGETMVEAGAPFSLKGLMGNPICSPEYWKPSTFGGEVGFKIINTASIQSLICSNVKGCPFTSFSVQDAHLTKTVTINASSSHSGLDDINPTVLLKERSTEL
For `C/C=C/c1ccc(OC)cc1`, the result was inactive. Same read-out and setting: in the case of `CCc1nc(N)nc(N)c1-c1ccc(Cl)cc1` it was “inactive”; in that of `O=NO`, “inactive”. Regarding `CCc1cc(C2=C(C(=O)O)N(c3ccccc3C(F)(F)F)S(=O)(=O)c3ccccc32)cc2c1OCO2`, the AC50 was 19.2 µM (active).

With `Oc1ccccc1O`, the compound was classed as inactive.

On to `COc1ccc(C(=O)Nc2nc3ccccc3c(NCc3ccccc3)c2C#N)cc1`, for which the AC50 was 13.7 µM (active). `O=C1c2c(O)cccc2Cc2cccc(O)c21`: the AC50 is 6.81 µM (active).

For the compound `S=c1[nH]c2ccccc2s1`, the AC50 is 9.72 µM (active).

The target of a further assay is rat Catechol-O-Methyl Transferase (COMT), Comt (gene 24267) (UniProt P22734). Put plainly: NVS_ENZ_rCOMT: NovaScreen (NVS) Enzymatic Assay for rat Catechol-O-Methyl Transferase (COMT) (AID 2283235). A digest of the protocol: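 Cell-free enzyme activity with protein extracted from rat dorsal striatum, measured by HPLC with absorbance detection. Compounds screened at 25 uM in duplicate; actives then run in concentration-response up to 50 uM, loss of signal versus DMSO.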
rat Catechol-O-Methyl Transferase (COMT), Comt (gene 24267), sequence (P22734 whole entry, looked up): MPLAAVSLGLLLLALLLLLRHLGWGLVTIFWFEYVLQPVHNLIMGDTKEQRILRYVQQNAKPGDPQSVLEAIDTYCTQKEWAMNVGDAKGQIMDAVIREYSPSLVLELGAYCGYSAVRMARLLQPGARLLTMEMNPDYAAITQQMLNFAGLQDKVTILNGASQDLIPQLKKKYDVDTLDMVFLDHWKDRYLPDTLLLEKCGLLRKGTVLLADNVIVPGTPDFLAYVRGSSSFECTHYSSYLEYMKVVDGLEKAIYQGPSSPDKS
Regarding `CC(=O)OCC(COC(C)=O)OC(C)=O`, the result was inactive.

With `Oc1ccccc1O`, the result was inactive. For the compound `O=C1c2c(O)cccc2Cc2cccc(O)c21`, the AC50 was 12.1 µM (active).

A further assay concerns the target rat Constitutive Nitric Oxide Synthase (CNOS), Nos1 (gene 24598) (UniProt P29476). Put plainly: NVS_ENZ_rCNOS: NovaScreen (NVS) Enzymatic Assay for rat Constitutive Nitric Oxide Synthase (CNOS) (AID 2283236). In short, it runs like this: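 Enzyme activity in rat brain membrane preparation, read 1 h after dosing by filter-based radiometric scintillation counting. Primary screen in duplicate at 25 uM; actives (e.g., ≥30% inhibition) then run in concentration-response up to 50 uM.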
On to `CC(=O)S[C@H](C(=O)N[C@H]1Cc2ccccc2[C@H]2CCC[C@@H](C(=O)O)N2C1=O)C(C)C`, for which the outcome was inactive. Still for that read-out and setting: in the case of `CCC(C)N(C)C(=O)c1cc2ccccc2c(-c2ccccc2Cl)n1` (stereo not drawn) it was “inactive”. As for `O=C(O)c1[nH]n(-c2ccc(S(=O)(=O)O)cc2)c(=O)c1N=Nc1ccc(S(=O)(=O)O)cc1`, the AC50 was 9.33 µM (active). On the same count and under the same terms, in the case of `O=C1c2c(O)cccc2Cc2cccc(O)c21` it was 5.47 µM (active). Same read-out and setting: in the case of `S=c1[nH]c2ccccc2s1` it was 10.6 µM (active).

A further assay relates to guinea pig Leukotriene B4 Receptor (LTB4), gene 100379538. Put plainly: NVS_GPCR_gLTB4: NovaScreen (NVS) G Protein-Coupled Receptor Assay for guinea pig Leukotriene B4 Receptor (LTB4) (AID 2283247). A digest of the protocol:
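Radioligand displacement on guinea pig spleen membranes, filter-based scintillation counting 2 h after dosing. Primary duplicate single point at 25 uM; hits over threshold (e.g. 30% inhibition) run in concentration-response up to 50 uM, DMSO baseline.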
For `NC=O`, the result was inactive. On to `CCc1cc(C2=C(C(=O)O)N(c3ccccc3C(F)(F)F)S(=O)(=O)c3ccccc32)cc2c1OCO2`, for which the AC50 was 3.48 µM (active). Regarding `C#CC(O)C(CC)CCCC` (stereo not drawn), the AC50 is 2.8 µM (active). As for `O=Cc1ccccc1C=O`, the compound was classed as inactive.
